Experimental data as given in PubChem BioAssay AID1159580 (chemical genetic matrix, 2015).
Out of some 5,500 compounds screened, about 2,000 (36%) were called active. Roughly 18% stayed inconclusive and do not appear here. No stated cut-off is given here; in the data, active means normalized growth mostly below about 0.91 (no sharp cut-off); inconclusive means no clear call, values can overlap the other calls; inactive means mostly above about 0.92. Some of the results follow.

Assay: chemical genetic growth profiling, strain panel (AID 1159580);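 further: tested at 20 µM; growth read once vehicle control cultures reached saturation at 30 °C; 1 = growth at the plate median or of vehicle wells; lower values mean less growth of the strain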
Settings: S. cerevisiae deletion strains, growth OD
[1] = locus YDL101C, strain DUN1, active compounds read low
[2] = locus YHR030C, strain SLT2, active compounds read low

Measured: normalized growth

O=C(Nc1cc(Cl)cc(Cl)c1)c1cc(Br)ccc1O
inactive: locus YAR019C, strain CDC15, active compounds read low 0.944 | locus YBL105C, strain PKC1, active compounds read low 0.958 | locus YBR135W, strain CKS1, active compounds read low 0.946 | locus YBR136W, strain MEC1, active compounds read low 0.949 | locus YBR160W, strain CDC28, active compounds read low 0.955 | locus YDL017W, strain CDC7, active compounds read low 0.942 | locus YDL028C, strain MPS1, active compounds read low 0.955 | [1] 0.985 | locus YDL108W, strain KIN28, active compounds read low 0.953 | locus YDL132W, strain cdc53, active compounds read low 0.933 | locus YDL214C, strain PRR2, active compounds read low 0.849 | locus YDR052C, strain DBF4, active compounds read low 0.925 | locus YDR054C, strain cdc34, active compounds read low 0.939 | locus YDR226W, strain ADK1, active compounds read low 0.935 | locus YDR477W, strain SNF1, active compounds read low 0.872 | locus YER123W, strain YCK3, active compounds read low 0.774 | locus YER133W, strain GLC7, active compounds read low 0.831 | locus YFL009W, strain cdc4, active compounds read low 0.936 | locus YFL029C, strain CAK1, active compounds read low 0.942 | locus YFR003C, strain YPI1, active compounds read low 0.949 | locus YFR019W, strain FAB1, active compounds read low 0.91 | locus YFR028C, strain CDC14, active compounds read low 0.94 | locus YGR040W, strain KSS1, active compounds read low 0.888 | locus YGR052W, strain FMP48, active compounds read low 0.847 | locus YHR079C, strain IRE1, active compounds read low 0.68 | locus YHR082C, strain KSP1, active compounds read low 0.964 | locus YHR205W, strain SCH9, active compounds read low 0.656 | locus YIL147C, strain SLN1, active compounds read low 0.945 | locus YJL095W, strain BCK1, active compounds read low 0.76 | locus YJL128C, strain PBS2, active compounds read low 0.959 | locus YJR016C, strain ILV3, active compounds read low 0.944 | locus YJR066W, strain TOR1 (second series), active compounds read low 0.774 | locus YJR066W, strain TOR1, active compounds read low 0.792 | locus YKL048C, strain ELM1, active compounds read low 0.848 | locus YKL067W, strain YNK1, active compounds read low 0.799 | locus YKL101W, strain HSL1, active compounds read low 0.853 | locus YKL193C, strain SDS22, active compounds read low 0.936 | locus YKL203C, strain TOR2, active compounds read low 0.86 | locus YLR113W, strain HOG1, active compounds read low 0.892 | locus YLR133W, strain CKI1, active compounds read low 0.821 | locus YLR403W, strain SFP1, active compounds read low 0.747 | locus YML070W, strain DAK1, active compounds read low 0.872 | locus YMR001C, strain CDC5, active compounds read low 0.941 | locus YMR205C, strain PFK2 (second series), active compounds read low 0.858 | locus YMR277W, strain FCP1, active compounds read low 0.945 | locus YNL006W, strain LST8, active compounds read low 0.938 | locus YNL020C, strain ARK1, active compounds read low 0.738 | locus YNL161W, strain CBK1, active compounds read low 0.947 | locus YNL183C, strain NPR1, active compounds read low 0.917 | locus YNL207W, strain RIO2, active compounds read low 0.955 | locus YNL222W, strain SSU72, active compounds read low 0.949 | locus YNL307C, strain MCK1 (second series), active compounds read low 0.703 | locus YOL078W, strain AVO1, active compounds read low 0.952 | locus YOL136C, strain PFK27, active compounds read low 0.767 | locus YOR061W, strain CKA2, active compounds read low 0.749 | locus YOR119C, strain RIO1, active compounds read low 0.925 | locus YOR231W, strain MKK1, active compounds read low 0.888 | locus YOR329C, strain SCD5, active compounds read low 0.948 | locus YPL031C, strain PHO85, active compounds read low 0.841 | locus YPL153C, strain RAD53, active compounds read low 0.84 | locus YPL204W, strain HRR25, active compounds read low 0.801 | locus YPL209C, strain IPL1, active compounds read low 0.945 | locus YPL256C, strain CLN2, active compounds read low 0.871 | locus YPR025C, strain CCL1, active compounds read low 0.951 | locus YPR106W, strain ISR1, active compounds read low 0.971 | locus YPR111W, strain DBF20, active compounds read low 0.96 | strain NNK1, active compounds read low 0.964 | strain TSCII, active compounds read low 0.942
active: locus YGR092W, strain DBF2, active compounds read low 0.405 | [2] 0.816 | locus YJL157C, strain FAR1, active compounds read low 0.698

CCCCC#Cc1ccc(C(=O)NNC(=O)Nc2cc(Cl)cc(Cl)c2)o1
inactive: locus YAL013W, strain DEP1, active compounds read low 1.03 | locus YBR229C, strain ROT2, active compounds read low 1.01 | locus YCL061C, strain MRC1, active compounds read low 0.981 | [1] 1.02 | locus YDR150W, strain NUM1, active compounds read low 0.963 | locus YEL061C, strain CIN8, active compounds read low 0.963 | locus YGR078C, strain PAC10, active compounds read low 1 | [2] 1.01 | locus YHR087W, strain rtc3, active compounds read low 1.01 | locus YJR043C, strain POL32, active compounds read low 0.998 | locus YJR075W, strain HOC1, active compounds read low 0.973 | locus YLR039C, strain RIC1, active compounds read low 1.03 | locus YLR058C, strain SHM2 (second series), active compounds read low 1.01 | locus YLR085C, strain ARP6, active compounds read low 1.07 | locus YLR262C, strain YPT6, active compounds read low 1.05 | locus YML094W, strain GIM5, active compounds read low 1 | locus YMR219W, strain ESC1, active compounds read low 1.01 | locus YMR263W, strain SAP30, active compounds read low 1.07 | locus YMR307W, strain GAS1, active compounds read low 1 | locus YNL128W, strain TEP1, active compounds read low 0.995 | locus YNL153C, strain GIM3, active compounds read low 0.995 | locus YNL298W, strain CLA4 (second series), active compounds read low 1.03 | locus YNL322C, strain KRE1, active compounds read low 1.03 | locus YNR030W, strain Alg12, active compounds read low 0.995 | locus YPL055C, strain LGE1, active compounds read low 1.03 | locus YPL241C, strain CIN2, active compounds read low 1.02 | locus YPR135W, strain CTF4, active compounds read low 0.931
